Measurements reported in PubChem BioAssay AID1159580 (chemical genetic matrix, 2015).
Several values for one entry are separate records, joined by “and”; a condition that tells them apart may be missing. Equal entries are not always repeated. About 2,000 (36%) of roughly 5,500 compounds were called active. Another 18% or so got no clear call; they are omitted. Cut-off read from the data, not from the text of the source: active = normalized growth mostly below about 0.91 (no sharp cut-off); inconclusive = no clear call, values can overlap the other calls; inactive = mostly above about 0.92. The list shows a part of the results.

Assay: chemical genetic growth profiling, strain panel (AID 1159580);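 note: tested at 20 µM; growth read once vehicle control cultures reached saturation at 30 °C; 1 = growth at the plate median or of vehicle wells; lower values mean less growth of the strain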
Settings: growth OD

Measured: normalized growth

CC12CCC3c4ccc(OC(=O)c5ccccc5)cc4CCC3C1CCC2O (configuration not stated)
inactive: S. cerevisiae deletion strains, locus YBR021W, strain FUR4, active compounds read low 1.06 | S. cerevisiae deletion strains, locus YBR229C, strain ROT2, active compounds read low 1 | S. cerevisiae deletion strains, locus YCL029C, strain bik1, active compounds read low 1 | S. cerevisiae deletion strains, locus YDL035C, strain GPR1, active compounds read low 1 | S. cerevisiae deletion strains, locus YDL074C, strain BRE1, active compounds read low 0.981 | S. cerevisiae deletion strains, locus YDL101C, strain DUN1, active compounds read low 0.992 | S. cerevisiae deletion strains, locus YDL134C, strain PPH21, active compounds read low 1 | S. cerevisiae deletion strains, locus YDL185W, strain tfp1, active compounds read low 0.999 | S. cerevisiae deletion strains, locus YDL192W, strain arf1, active compounds read low 0.995 | S. cerevisiae deletion strains, locus YDR101C, strain arx1, active compounds read low 0.99 | S. cerevisiae deletion strains, locus YDR162C, strain NBP2, active compounds read low 1.02 | S. cerevisiae deletion strains, locus YDR318W, strain mcm21, active compounds read low 0.99 | S. cerevisiae deletion strains, locus YDR388W, active compounds read low 0.993 | S. cerevisiae deletion strains, locus YDR502C, strain sam2, active compounds read low 1 | S. cerevisiae deletion strains, locus YEL061C, strain CIN8, active compounds read low 1.01 | S. cerevisiae deletion strains, locus YER110C, active compounds read low 1 | S. cerevisiae deletion strains, locus YER155C, strain BEM2, active compounds read low 1.01 | S. cerevisiae deletion strains, locus YER167W, strain BCK2, active compounds read low 1 | S. cerevisiae deletion strains, locus YGL078C, strain dbp3, active compounds read low 1 | S. cerevisiae deletion strains, locus YGL086W, strain mad1, active compounds read low 1 | S. cerevisiae deletion strains, locus YGL248W, strain PDE1, active compounds read low 0.992 | S. cerevisiae deletion strains, locus YGR135W, strain pre9, active compounds read low 0.997 | S. cerevisiae deletion strains, locus YGR229C, strain SMI1, active compounds read low 1.02 | S. cerevisiae deletion strains, locus YGR252W, strain gcn5, active compounds read low 1 | S. cerevisiae deletion strains, locus YHR030C, strain SLT2, active compounds read low 1.01 and 1.03 | S. cerevisiae deletion strains, locus YHR079C, strain IRE1 (second series), active compounds read low 1 | S. cerevisiae deletion strains, locus YHR079C, strain IRE1, active compounds read low 1.05 | S. cerevisiae deletion strains, locus YHR094C, strain hxt1, active compounds read low 0.995 | S. cerevisiae deletion strains, locus YHR129C, strain ARP1, active compounds read low 1 | S. cerevisiae deletion strains, locus YHR200W, strain rpn10, active compounds read low 1 | S. cerevisiae deletion strains, locus YIL066C, strain RNR3, active compounds read low 1 | S. cerevisiae deletion strains, locus YIL073C, strain SPO22, active compounds read low 1.03 | S. cerevisiae deletion strains, locus YIL125W, strain kgd1, active compounds read low 0.994 | S. cerevisiae deletion strains, locus YIR030C, strain dcg1, active compounds read low 0.997 | S. cerevisiae deletion strains, locus YJL095W, strain BCK1, active compounds read low 0.958 and 1.01 | S. cerevisiae deletion strains, locus YJL134W, strain LCB3, active compounds read low 1.01 | S. cerevisiae deletion strains, locus YJL168C, strain set2, active compounds read low 0.989 | S. cerevisiae deletion strains, locus YJL187C, strain SWE1 (second series), active compounds read low 1 | S. cerevisiae deletion strains, locus YJR043C, strain POL32, active compounds read low 1.01 | S. cerevisiae deletion strains, locus YJR066W, strain TOR1, active compounds read low 0.963 | S. cerevisiae deletion strains, locus YJR075W, strain HOC1, active compounds read low 1.01 | S. cerevisiae deletion strains, locus YKL009W, strain mrt4, active compounds read low 1 | S. cerevisiae deletion strains, locus YKL068W, active compounds read low 1.01 | S. cerevisiae deletion strains, locus YKL085W, strain MDH1 (second series), active compounds read low 1 | S. cerevisiae deletion strains, locus YKL085W, strain MDH1, active compounds read low 1 | S. cerevisiae deletion strains, locus YKL190W, strain CNB1, active compounds read low 1.01 | S. cerevisiae deletion strains, locus YKR001C, strain vps1, active compounds read low 0.945 | S. cerevisiae deletion strains, locus YLR039C, strain RIC1, active compounds read low 0.755 | S. cerevisiae deletion strains, locus YLR058C, strain SHM2, active compounds read low 1.01 | S. cerevisiae deletion strains, locus YLR102C, strain apc9, active compounds read low 0.991 | S. cerevisiae deletion strains, locus YLR113W, strain HOG1, active compounds read low 1.02 | S. cerevisiae deletion strains, locus YLR268W, strain sec22, active compounds read low 1 | S. cerevisiae deletion strains, locus YLR330W, strain CHS5, active compounds read low 1.02 | S. cerevisiae deletion strains, locus YLR342W, strain FKS1 (second series), active compounds read low 0.999 | S. cerevisiae deletion strains, locus YLR371W, strain rom2, active compounds read low 0.995 | S. cerevisiae deletion strains, locus YLR418C, strain cdc73, active compounds read low 0.949 | S. cerevisiae deletion strains, locus YML016C, strain PPZ1, active compounds read low 1.01 | S. cerevisiae deletion strains, locus YML032C, strain rad52, active compounds read low 0.992 | S. cerevisiae deletion strains, locus YML124C, strain tub3, active compounds read low 0.999 | S. cerevisiae deletion strains, locus YMR078C, strain ctf18, active compounds read low 0.988 | S. cerevisiae deletion strains, locus YMR223W, strain ubp8, active compounds read low 1 | S. cerevisiae deletion strains, locus YMR263W, strain SAP30, active compounds read low 1.01 | S. cerevisiae deletion strains, locus YMR307W, strain GAS1, active compounds read low 1.22 | S. cerevisiae deletion strains, locus YNL067W, strain RPL9B, active compounds read low 1.01 | S. cerevisiae deletion strains, locus YNL128W, strain TEP1, active compounds read low 1.04 | S. cerevisiae deletion strains, locus YNL153C, strain GIM3, active compounds read low 0.997 | S. cerevisiae deletion strains, locus YNL183C, strain NPR1, active compounds read low 0.934 | S. cerevisiae deletion strains, locus YNL233W, strain BNI4, active compounds read low 0.97 | S. cerevisiae deletion strains, locus YNL250W, strain rad50, active compounds read low 1 | S. cerevisiae deletion strains, locus YNL271C, strain bni1, active compounds read low 0.992 | S. cerevisiae deletion strains, locus YNL298W, strain CLA4, active compounds read low 0.993 | S. cerevisiae deletion strains, locus YNL307C, strain MCK1, active compounds read low 0.926 | S. cerevisiae deletion strains, locus YNR052C, strain pop2, active compounds read low 1 | S. cerevisiae deletion strains, locus YOL006C, strain TOP1, active compounds read low 0.921 | S. cerevisiae deletion strains, locus YOL012C, strain htz1 0.873 | S. cerevisiae deletion strains, locus YOL147C, strain pex11, active compounds read low 1 | S. cerevisiae deletion strains, locus YOR061W, strain CKA2, active compounds read low 1 | S. cerevisiae deletion strains, locus YOR069W, strain VPS5, active compounds read low 1.01 | S. cerevisiae deletion strains, locus YOR136W, strain idh2, active compounds read low 1 | S. cerevisiae deletion strains, locus YOR144C, strain elg1, active compounds read low 1 | S. cerevisiae deletion strains, locus YOR184W, strain ser1, active compounds read low 0.974 | S. cerevisiae deletion strains, locus YOR231W, strain MKK1, active compounds read low 1.03 | S. cerevisiae deletion strains, locus YOR316C, strain cot1, active compounds read low 0.992 | S. cerevisiae deletion strains, locus YPL055C, strain LGE1, active compounds read low 1 | S. cerevisiae deletion strains, locus YPL256C, strain CLN2, active compounds read low 1.06 | S. cerevisiae deletion strains, locus YPR119W, strain clb2, active compounds read low 0.994 | S. cerevisiae deletion strains, locus YPR141C, strain kar3, active compounds read low 1 | S. cerevisiae deletion strains, locus YPR163C, strain tif3, active compounds read low 1.01 | S. cerevisiae deletion strains, locus YPR167C, strain met16, active compounds read low 1 | S. cerevisiae deletion strains, strain wtn01, active compounds read low 0.996 | S. cerevisiae strains, strain wild type, active compounds read low 1
active: S. cerevisiae deletion strains, locus YLR262C, strain YPT6, active compounds read low 0.606
